Measured values reported in PubChem BioAssay (Tox21).
Records with an inconclusive call do not appear. Activity calls are given as the source filed them. Unless noted, calls follow the shape of the dose curve; as a rule, active = well fitted curve in the direction sought with a large enough effect in the repeat runs; inconclusive = weak or mixed curves; inactive = no such curve, though single readings can be large; an effect the other way counts as inactive or inconclusive.

Columns and labels:
[1] = target: Progesterone receptor (Homo sapiens) (UniProt P06401); test: qHTS assay to identify small molecule agonists of the progesterone receptor (PR) signaling pathway (AID 1346784; calls by dose curve; also: nearly all actives have a fitted effect of over 30% in size)
Sequence of Progesterone receptor (Homo sapiens) (P06401 whole entry, looked up): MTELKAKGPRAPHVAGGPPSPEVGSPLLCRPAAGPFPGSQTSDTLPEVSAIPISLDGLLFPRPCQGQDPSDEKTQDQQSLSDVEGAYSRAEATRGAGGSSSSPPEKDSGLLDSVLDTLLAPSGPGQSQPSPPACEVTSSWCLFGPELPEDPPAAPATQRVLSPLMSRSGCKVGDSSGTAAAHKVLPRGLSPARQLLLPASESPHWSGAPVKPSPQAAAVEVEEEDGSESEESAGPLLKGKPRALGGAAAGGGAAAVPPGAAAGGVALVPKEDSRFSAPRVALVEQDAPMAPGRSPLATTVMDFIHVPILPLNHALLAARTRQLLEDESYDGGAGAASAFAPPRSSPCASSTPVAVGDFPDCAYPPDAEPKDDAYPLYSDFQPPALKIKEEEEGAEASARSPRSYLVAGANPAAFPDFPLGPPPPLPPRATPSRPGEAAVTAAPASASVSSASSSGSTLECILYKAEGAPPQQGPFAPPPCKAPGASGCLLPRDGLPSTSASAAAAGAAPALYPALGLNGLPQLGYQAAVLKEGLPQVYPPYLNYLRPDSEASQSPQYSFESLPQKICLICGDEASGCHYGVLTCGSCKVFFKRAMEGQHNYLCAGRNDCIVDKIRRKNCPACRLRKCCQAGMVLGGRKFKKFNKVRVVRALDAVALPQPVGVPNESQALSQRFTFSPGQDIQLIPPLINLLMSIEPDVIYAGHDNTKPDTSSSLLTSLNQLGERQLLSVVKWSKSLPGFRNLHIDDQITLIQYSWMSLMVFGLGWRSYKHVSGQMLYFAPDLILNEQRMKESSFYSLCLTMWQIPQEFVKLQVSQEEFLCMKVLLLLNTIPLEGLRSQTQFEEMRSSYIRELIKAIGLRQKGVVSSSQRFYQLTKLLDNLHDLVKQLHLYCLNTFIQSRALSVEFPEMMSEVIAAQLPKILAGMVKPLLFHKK
Outline: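 PR-UAS-bla HEK 293T cells (beta-lactamase reporter under UAS) in 2% charcoal-stripped FBS, dosed with 23 nL compound after 6 hr, incubated 16hr at 37C. LiveBLAzer B/G FRET substrate added, fluorescence read after 2 hours.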

[2] = target: Progesterone receptor (Homo sapiens) (UniProt P06401); test: qHTS assay to identify small molecule antagonists of the progesterone receptor (PR) signaling pathway (AID 1346795; active = well fitted inhibition curve with a large enough effect in the signal ratio in the repeat runs, not every such curve was filed as active; the % refers to the signal ratio)
Outline: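 PR-UAS-bla HEK293T cells with beta-lactamase reporter under UAS control, in 2% charcoal-stripped FBS, treated with compounds plus 1 nM promegestone (R5020, final) for 16 hr at 37C. Read-out: FRET beta-lactamase substrate fluorescence after 2 hr at room temperature.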

[3] = qHTS assay to identify small molecule antagonists of the progesterone receptor (PR) signaling pathway - cell viability counter screen (AID 1346798); also: nearly all actives have a fitted effect of over 50% in size; also: potency is read from the fitted curve at half-maximal effect
Outline: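 PR-UAS-bla HEK293T cells, 3,000/well in 2% charcoal-stripped FBS medium, dosed with compounds plus R5020 agonist and incubated 16 h at 37C. Viability then measured in the same wells by CellTiter-Glo luminescence after 30 min at RT.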

[4] = qHTS assay to identify small molecule antagonists of the TGF-beta/Smad signaling pathway - cell viability counter screen (AID 1346824); also: nearly all actives have a fitted effect of over 50% in size
Outline: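 Cytotoxicity counter-screen run in the same wells as the beta-lactamase Smad reporter read: CellTiter-Glo luminescence after 30 min at room temperature. HEK 293T SBE-bla cells had 5 hr compound exposure at 37 C with TGF-beta1 (0.25 ng/mL stock).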

[5] = qHTS assay to identify small molecule agonists of the TGF-beta/Smad signaling pathway - cell viability counter screen (AID 1346829); also: top concentration of the series differs between compounds; nearly all actives have a fitted effect of over 45% in size
Outline: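 Same-well cytotoxicity: CellTiter-Glo added after the 2 hr room-temperature beta-lactamase substrate step, luminescence measured 30 min later; cells had 5 hr of compound at 37 C.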

[6] = qHTS assay to identify small molecule agonists of the TGF-beta/Smad signaling pathway (AID 1346859; active = well fitted activation curve with a large enough effect in the signal ratio in the repeat runs, not every such curve was filed as active; the % refers to the signal ratio; also: series mostly up to about 77 µM)
Outline: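 SBE-bla HEK293T cells plated overnight, then compound exposure for 5 h at 37 C. Beta-lactamase reporter read with LiveBLAzer B/G FRET substrate after 2 h at room temperature, fluorescence at 405 nm excitation, 460/530 nm emission.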

[7] = Caspase-3/7 induction in HepG2 cells by small molecules, qHTS assay (AID 1346978); also: nearly all actives have a fitted effect of over 15% in size
Outline: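 Caspase-3/7 induction was measured by Caspase-Glo 3/7 luminescence (30 min, room temperature) after a 17 hr compound exposure of wild-type HepG2 cells seeded at 2,000 per well and pre-incubated 5 hr.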

[8] = Caspase-3/7 induction in CHO-K1 cells by small molecules, qHTS cell viability counter screen (AID 1346979); also: nearly all actives have a fitted effect of over 35% in size
Outline: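 Wild-type CHO-K1 cells (1,500/well) treated with compound after 5 h plating; after 16 h at 37C, viability read as CellTiter-Fluor fluorescence following 1 h reagent incubation, in the same wells as the caspase read.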

[9] = Caspase-3/7 induction in CHO-K1 cells by small molecules, qHTS assay (AID 1346980); also: nearly all actives have a fitted effect of over 15% in size
Outline: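 Luminescent Caspase-Glo 3/7 read (30min, room temperature) quantified apoptosis induction. Cells were wild-type CHO-K1, treated with compound for 17hr at 37 C and 5% CO2.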

[10] = Caspase-3/7 induction in HepG2 cells by small molecules, qHTS cell viability counter screen (AID 1346981); also: series mostly up to about 92 µM; nearly all actives have a fitted effect of over 30% in size
Outline: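 Wild-type HepG2 cells (2,000/well) were allowed to settle for 5 hr at 37 C, 5% CO2, then dosed with compounds in DMSO by pin transfer. After 16 hr at 37 C, CellTiter-Fluor was added and fluorescence read 1 hr later.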

[11] = target: Cytochrome P450 2D6 (Homo sapiens) (UniProt P10635); test: Cytochrome P450 Family 2 Subfamily D Member 6 (CYP2D6) small molecule antagonists: luciferase reporter qHTS assay (AID 1671196); also: nearly all actives have a fitted effect of over 50% in size; also: potency is read from the fitted curve at half-maximal effect
Sequence of Cytochrome P450 2D6 (Homo sapiens) (P10635 whole entry, looked up): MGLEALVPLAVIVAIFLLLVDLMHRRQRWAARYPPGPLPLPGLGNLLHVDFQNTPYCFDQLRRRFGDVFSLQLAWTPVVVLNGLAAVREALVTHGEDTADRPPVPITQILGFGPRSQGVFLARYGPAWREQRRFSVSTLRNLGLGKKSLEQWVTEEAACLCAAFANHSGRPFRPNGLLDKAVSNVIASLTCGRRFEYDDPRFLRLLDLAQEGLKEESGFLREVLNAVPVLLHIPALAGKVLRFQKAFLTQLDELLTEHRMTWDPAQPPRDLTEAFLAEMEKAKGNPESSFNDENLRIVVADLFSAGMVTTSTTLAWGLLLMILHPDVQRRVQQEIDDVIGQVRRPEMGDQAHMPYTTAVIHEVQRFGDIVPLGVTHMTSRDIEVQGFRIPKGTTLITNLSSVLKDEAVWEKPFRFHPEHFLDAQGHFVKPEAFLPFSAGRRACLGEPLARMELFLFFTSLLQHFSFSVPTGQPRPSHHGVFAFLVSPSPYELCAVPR
Outline: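 CYP2D6 enzyme–substrate mix was held with compound for 10 min at room temperature, then NADPH regeneration solution was added and the reaction ran 1 h at room temperature. Luciferin product was detected by luminescence after 20 min with detection reagent.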

[12] = qHTS assay to identify small molecule agonists of the estrogen receptor alpha (ER-alpha) signaling pathway in the presence of an antagonist - cell viability counter screen (AID 1259386);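 also: series mostly up to about 92 µM; cells exposed to compounds for 22 h at 37 °C before the viability read; nearly all actives have a fitted effect of over 30% in size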
Outline: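 VM7Luc4E2 cells (endogenous full-length ER-alpha, 4×ERE-luciferase) were held 5 days in phenol red-free medium with 10% charcoal-stripped FBS, plated, then given 10.0nM ICI-182,780 and compounds at 15 concentrations for 22hr at 37C; viability read by CellTiter-Fluor fluorescence.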

[13] = target: Thyrotropin-releasing hormone receptor (Homo sapiens) (UniProt P34981); test: qHTS assay to identify small molecule antagonists of the thyrotropin-releasing hormone receptor (TRHR) signaling pathway (AID 1346877; active = well fitted inhibition curve with a large enough effect in the repeat runs, not every such curve was filed as active; also: series mostly up to about 51 µM)
Sequence of Thyrotropin-releasing hormone receptor (Homo sapiens) (P34981 whole entry, looked up): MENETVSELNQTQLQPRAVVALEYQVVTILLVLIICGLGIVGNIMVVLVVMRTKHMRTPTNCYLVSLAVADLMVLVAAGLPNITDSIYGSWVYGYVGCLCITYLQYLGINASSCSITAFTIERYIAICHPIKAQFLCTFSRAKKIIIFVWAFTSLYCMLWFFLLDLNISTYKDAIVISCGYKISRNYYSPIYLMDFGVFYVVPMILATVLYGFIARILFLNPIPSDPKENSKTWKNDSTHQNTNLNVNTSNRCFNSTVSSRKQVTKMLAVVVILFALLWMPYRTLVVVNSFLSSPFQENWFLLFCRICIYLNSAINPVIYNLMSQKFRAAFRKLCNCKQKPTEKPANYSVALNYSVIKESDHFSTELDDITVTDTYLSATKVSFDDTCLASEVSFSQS
Outline: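 TRHR-expressing HEK293 cells were seeded, cultured 18 h at 37 °C, then loaded with calcium dye for 2 h. Compounds were pre-incubated 5 min at room temperature before 1 nM TRH (final) was added, and kinetic fluorescence was recorded for 3 min.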

[14] = target: Thyrotropin-releasing hormone receptor (Homo sapiens) (UniProt P34981); test: qHTS assay to identify small molecule agonists of the thyrotropin-releasing hormone receptor (TRHR) signaling pathway (AID 1346891; calls by dose curve; also: series mostly up to about 58 µM)
Outline: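 HEK293 cells expressing TRHR plated 18 h at 37 C/5% CO2, calcium dye-loaded 2 h at 37 C, then compound added (agonist mode); kinetic calcium fluorescence read 3 min at 1 s intervals; 15 concentrations in triplicate.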

[15] = Human pregnane X receptor (PXR) small molecule agonists, qHTS cell viability counter screen (AID 1346977); also: nearly all actives have a fitted effect of over 50% in size
Outline: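 PXR-Luc HepG2 cells (2,000/well, 5% charcoal-stripped FBS) preincubated 5 hr, then exposed to compounds 24 hr at 37 C. Viability read in the same wells by CellTiter-Fluor fluorescence, reagent added at 23 hr, 1 hr incubation.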

[16] = target: Nuclear receptor subfamily 1 group I member 2 (Homo sapiens) (UniProt O75469); test: Human pregnane X receptor (PXR) small molecule agonists, qHTS assay (AID 1346982); also: nearly all actives have a fitted effect of over 35% in size; also: potency is read from the fitted curve at half-maximal effect
Sequence of Nuclear receptor subfamily 1 group I member 2 (Homo sapiens) (O75469 whole entry, looked up): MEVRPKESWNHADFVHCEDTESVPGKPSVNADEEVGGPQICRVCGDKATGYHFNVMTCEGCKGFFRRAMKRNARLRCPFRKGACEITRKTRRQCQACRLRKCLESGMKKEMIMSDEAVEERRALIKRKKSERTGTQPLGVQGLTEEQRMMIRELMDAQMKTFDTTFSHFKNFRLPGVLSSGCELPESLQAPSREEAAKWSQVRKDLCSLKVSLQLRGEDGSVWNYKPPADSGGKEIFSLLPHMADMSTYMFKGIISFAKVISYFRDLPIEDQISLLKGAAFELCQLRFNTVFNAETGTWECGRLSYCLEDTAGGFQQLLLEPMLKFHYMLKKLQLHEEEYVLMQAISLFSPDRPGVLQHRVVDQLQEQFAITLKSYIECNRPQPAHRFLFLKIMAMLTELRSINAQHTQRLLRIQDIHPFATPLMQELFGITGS
Outline: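 PXR-Luc HepG2 cells (CYP3A4 promoter-driven luciferase) were seeded in medium with 5% charcoal-stripped FBS, left 5 hr at 37 C, then exposed to compounds in DMSO for 24 hr. Luminescence was read after ONE-Glo addition.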

[17] = qHTS assay to identify small molecule agonists of the progesterone receptor (PR) signaling pathway - cell viability counter screen (AID 1346799; calls by dose curve; also: nearly all actives have a fitted effect of over 45% in size)
Outline: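 Counter screen in the PR-UAS-bla HEK293T wells (2% charcoal-stripped FBS, 16 h compound exposure at 37 C) after the bla read. CellTiter-Glo added, 30 min at room temperature, luminescence read as cell viability.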

[18] = target: Nuclear receptor subfamily 1 group I member 2 (Rattus norvegicus) (UniProt Q9R1A7); test: Rat pregnane X receptor (rPXR) activation by small molecules, qHTS assay (AID 1346983); settings: rPXR luciferase reporter cells, One-Glo luminescence, 24 h; max activation: hits give high values; also: nearly all actives have a fitted effect of over 20% in size; also: potency is read from the fitted curve at half-maximal effect
Sequence of Nuclear receptor subfamily 1 group I member 2 (Rattus norvegicus) (Q9R1A7 whole entry, looked up): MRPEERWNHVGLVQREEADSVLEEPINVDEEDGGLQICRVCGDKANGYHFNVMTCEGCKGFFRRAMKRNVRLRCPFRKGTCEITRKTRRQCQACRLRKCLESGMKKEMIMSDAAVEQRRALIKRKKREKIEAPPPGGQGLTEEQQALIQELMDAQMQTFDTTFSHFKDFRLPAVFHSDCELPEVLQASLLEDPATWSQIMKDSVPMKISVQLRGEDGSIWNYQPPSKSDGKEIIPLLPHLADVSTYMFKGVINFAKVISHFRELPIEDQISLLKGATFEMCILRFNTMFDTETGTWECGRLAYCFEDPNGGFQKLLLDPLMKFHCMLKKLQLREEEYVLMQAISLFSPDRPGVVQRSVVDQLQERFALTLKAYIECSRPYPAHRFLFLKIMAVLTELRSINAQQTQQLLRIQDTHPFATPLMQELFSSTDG
Outline: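 Luminescent readout (One-Glo luciferase, 30 min room temperature) followed 24 hr compound treatment at 37 C of rPXR cells plated 2,000 per well and preincubated 5hr; qHTS format with compounds delivered in DMSO.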

[19] = target: Nuclear receptor subfamily 1 group I member 2 (Homo sapiens) (UniProt O75469); test: Human pregnane X receptor (PXR) activation by small molecules, qHTS assay (AID 1346985); also: nearly all actives have a fitted effect of over 40% in size; also: potency is read from the fitted curve at half-maximal effect
Outline: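 DPX-2 cells (HepG2 co-transfected with a PXR response element and a CYP3A4-promoter luciferase construct) were seeded at 2,000 per well, rested 5 hr at 37C, then exposed to DMSO-dissolved compounds for 24 hr. Activation was read as luciferase luminescence.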

[20] = target: Nuclear receptor subfamily 1 group I member 2 (Homo sapiens) (UniProt O75469); test: CYP3A4 induction through human pregnane X receptor (PXR) by small molecules, qHTS assay (AID 1346984); also: nearly all actives have a fitted effect of over 40% in size
Outline: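 DPX-2 cells (HepG2 co-transfected with PXR and CYP3A4 promoter-luciferase) treated with compounds 24 h at 37C; luciferin-IPA CYP3A4 substrate 3uM final added for 3 h, then One-Glo; luminescence read. qHTS format.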
% is scaled to controls: 0 for no effect and ±100 for the full control effect.

CCCCCOC(=O)COc1cc(N2C(=O)C3=C(CCCC3)C2=O)c(F)cc1Cl
active: Potency [11] 25.2 µM
inactive: outcome [1] | Potency [2] | Potency [3] | Potency [4] | Potency [5] | outcome [6] | outcome [7] | Potency [8] | Potency [9] | Potency [10]

CCCC(=O)OCC
inactive: Potency [12] | Potency [4] | Potency [5] | outcome [6] | outcome [13] | Potency [14] | Potency [15] | outcome [7] | Potency [8] | Potency [9] | Potency [10] | Potency [16] | Potency [11]

CNS(=O)(=O)Cc1ccc2[nH]cc(CCN(C)C)c2c1
inactive: Potency [12] | Potency [3] | Potency [17] | Potency [4] | Potency [5] | outcome [6] | outcome [13] | Potency [14] | Potency [15] | outcome [7] | Potency [8] | Potency [9] | Potency [10] | Potency [16] | max activation [18] -4.94% | Potency [19]
active: Potency [11] 24.5 µM

NC1CCN(c2nc3c(cc2F)c(=O)c(C(=O)O)cn3-c2ccc(F)cc2F)C1 (stereo not drawn)
inactive: Potency [12] | Potency [4] | Potency [5] | outcome [6] | outcome [13] | Potency [14] | Potency [15] | outcome [7] | Potency [9] | Potency [10] | max activation [18] -4.88% | Potency [11]

Nc1ccc(C(=O)Nc2ccccc2N)cc1
inactive: Potency [12] | Potency [4] | Potency [5] | outcome [6] | Potency [9] | Potency [10] | Potency [11]
active: Potency [3] 13.3 µM | Potency [16] 8.41 µM | Potency [18] 3.55 µM | Potency [19] 11.2 µM

CCCc1ccccc1
inactive: Potency [12] | Potency [17] | Potency [4] | Potency [5] | outcome [6] | outcome [13] | Potency [14] | Potency [15] | outcome [7] | Potency [8] | Potency [9] | Potency [10] | Potency [16] | Potency [11]

CC(=O)N(O)CCCCCNC(=O)CCC(=O)N(O)CCCCCNC(=O)CCC(=O)N(O)CCCCCN
inactive: outcome [1] | Potency [2] | Potency [4] | Potency [5] | outcome [6] | outcome [13] | Potency [14] | Potency [15] | outcome [7] | Potency [8] | Potency [9] | Potency [10] | Potency [16] | max activation [18] -2.68% | Potency [19]

CCOc1cc(OCC)c(C(=O)CCC(=O)O)cc1OCC
inactive: outcome [1] | Potency [2] | Potency [3] | Potency [17] | Potency [4] | Potency [5] | outcome [13] | Potency [14] | outcome [7] | Potency [8] | Potency [10] | Potency [16] | max activation [18] -2.62% | Potency [20] | Potency [19] | Potency [11]

C[Si](C)O[Si](C)(C)O[Si](C)(C)O[Si](C)C
inactive: outcome [1] | Potency [2] | Potency [17] | Potency [4] | Potency [5] | outcome [6] | Potency [14] | Potency [15] | outcome [7] | Potency [8] | Potency [9] | Potency [10] | Potency [16] | Potency [11]
